For nine compounds, growth results are on record in PubChem BioAssay (NCI).

SMILES strings stand for the structures. Compounds without any hit were thinned out: in the full panel of roughly 83,000, 20% have a hit.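 Cells were grown in 96-well plates and exposed to the test compound at a single concentration for 48 hours; results are reported as percent growth, with values below 10 considered active.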 Unmarked numbers belong to inactive results. Activity calls are given as the source filed them.

Among the test systems are SK-MEL-2 melanoma; EKVX NSCLC; SN12C renal; UO-31 renal; TK-10 renal; ACHN renal; CAKI-1 renal; A498 renal; CCRF-CEM leukemia; MOLT-4 leukemia; RPMI-8226 leukemia; OVCAR-8 ovarian; OVCAR-5 ovarian; OVCAR-4 ovarian; SK-OV-3 ovarian; IGROV1 ovarian; OVCAR-3 ovarian; HS 578T breast; NCI/ADR-RES ovarian.
Common to all, as to assay: NCI-60 one-dose screen, 48 h (100 = growth as untreated, 0 = no growth, -100 = all killed)
What all share (details): 10 µM unless noted

Regarding `Oc1cccnc1CN1CCCC1`, the growth in the test with SK-MEL-2 melanoma is 108%; in the test with EKVX NSCLC it was 106%; in the test on SN12C renal, 97.6%; with UO-31 renal it was 92.1%; with TK-10 renal it was 111%; in the test on ACHN renal it was 105%. For the same compound, the growth with CAKI-1 renal is 97%; in the test on A498 renal, 108%; in the test with CCRF-CEM leukemia, 101%; with MOLT-4 leukemia, 94.2%; in the test with RPMI-8226 leukemia, 100%; with OVCAR-8 ovarian, 94.7%. Also, the growth in the test with OVCAR-5 ovarian was 97.9%; with OVCAR-4 ovarian, 108%; in the test on SK-OV-3 ovarian, 103%; in the test on IGROV1 ovarian it was 102%; with OVCAR-3 ovarian, 117%; in the test on HS 578T breast, 104%. For the same compound, the growth in the test on NCI/ADR-RES ovarian was 108%.
Consider `CCOP(=O)(NC(c1ccccc1)c1ccccc1)OCC`, for which the growth in the test with SK-MEL-2 melanoma is 109%; in the test on EKVX NSCLC it was 109%; in the test on SN12C renal it was 146%; with UO-31 renal, 84.4%; in the test on TK-10 renal it was 112%; in the test on ACHN renal it was 103%. Further, the growth in the test with CAKI-1 renal is 93%; with A498 renal, 102%; in the test on CCRF-CEM leukemia it was 103%; in the test with MOLT-4 leukemia it was 106%; with RPMI-8226 leukemia, 104%; in the test with OVCAR-8 ovarian, 98.1%. Further, the growth is 108% with OVCAR-5 ovarian; 106% in the test on OVCAR-4 ovarian; 92.2% in the test on IGROV1 ovarian; 112% with OVCAR-3 ovarian; 107% with HS 578T breast; 104% in the test with NCI/ADR-RES ovarian.
With `COC(=O)C1=C(C)C(=O)CC1`, the growth in the test on SK-MEL-2 melanoma was 115%; with EKVX NSCLC, 131%; in the test with SN12C renal, 98.3%; in the test on UO-31 renal it was 89%; with TK-10 renal it was 108%; in the test on ACHN renal, 99.7%. Moreover, the growth was 116% in the test with CAKI-1 renal; 109% in the test on A498 renal; 99.6% in the test with CCRF-CEM leukemia; 101% with MOLT-4 leukemia; 110% in the test on RPMI-8226 leukemia; 109% with OVCAR-8 ovarian. The growth is 99.6% in the test on OVCAR-5 ovarian; 119% in the test on OVCAR-4 ovarian; 112% with SK-OV-3 ovarian; 112% in the test on IGROV1 ovarian; 114% in the test on OVCAR-3 ovarian; 104% with HS 578T breast. Moreover, the growth in the test on NCI/ADR-RES ovarian is 135%.
As to `CCCCCCCCCCCCCC/C=C\C(CC(=O)O)C(=O)O` (centres undefined), the growth with SK-MEL-2 melanoma was 110%; in the test with EKVX NSCLC it was 140%; with SN12C renal it was 100%; in the test with UO-31 renal, 95.9%; in the test on TK-10 renal it was 111%; in the test with ACHN renal, 110%. Also, the growth in the test with CAKI-1 renal was 129%; in the test with A498 renal it was 95.2%; in the test with CCRF-CEM leukemia, 4.62% (active); in the test on MOLT-4 leukemia, 115%; in the test on RPMI-8226 leukemia, 113%; in the test on OVCAR-8 ovarian it was 103%. The growth was 105% with OVCAR-5 ovarian; 112% in the test with OVCAR-4 ovarian; 105% in the test on SK-OV-3 ovarian; 117% in the test with IGROV1 ovarian; 114% in the test on OVCAR-3 ovarian; 127% with HS 578T breast. Further, the growth in the test with NCI/ADR-RES ovarian was 107%.
For `CN=S(=O)(OCCCCCOS(=O)(=NC)c1ccc(C)cc1)c1ccc(C)cc1` (centres undefined), the growth in the test on SK-MEL-2 melanoma was 94%; with EKVX NSCLC it was 95.4%; in the test on SN12C renal, 95.1%; with UO-31 renal, 49.4%; in the test with TK-10 renal it was 118%; in the test with ACHN renal, 77.2%. Also, the growth in the test on CAKI-1 renal was 74.6%; in the test with A498 renal, 87.6%; in the test with CCRF-CEM leukemia, 39.6%; with MOLT-4 leukemia, 78.6%; in the test with RPMI-8226 leukemia, 75.2%; with OVCAR-8 ovarian it was 95%. The growth in the test on OVCAR-5 ovarian was 106%; in the test on OVCAR-4 ovarian, 82.8%; in the test on SK-OV-3 ovarian, 100%; in the test with IGROV1 ovarian it was 13.6%; with OVCAR-3 ovarian, 104%; in the test on HS 578T breast, 90.1%. For the same compound, the growth in the test with NCI/ADR-RES ovarian was 89.7%.
On to `O=S(=O)(O)c1cccc2cccnc12`, for which the growth was 108% with SK-MEL-2 melanoma; 110% in the test on EKVX NSCLC; 103% in the test with SN12C renal; 76.8% in the test with UO-31 renal; 118% in the test on TK-10 renal; 111% with ACHN renal. For the same compound, the growth in the test on CAKI-1 renal is 96.1%; with A498 renal it was 104%; with CCRF-CEM leukemia, 103%; in the test with MOLT-4 leukemia, 100%; in the test with RPMI-8226 leukemia, 107%; in the test on OVCAR-8 ovarian it was 112%. The growth in the test with OVCAR-5 ovarian is 106%; in the test with OVCAR-4 ovarian, 118%; in the test on SK-OV-3 ovarian, 114%; in the test with IGROV1 ovarian it was 101%; in the test with OVCAR-3 ovarian, 95.3%; in the test with HS 578T breast, 95.2%. In the test with NCI/ADR-RES ovarian, the growth was 106%.
Regarding `Nc1ccn(C2OC(CO)C(O)C2F)c(=O)n1` (centres undefined), the growth with SK-MEL-2 melanoma was 90.1%; in the test with EKVX NSCLC it was 96.4%; in the test with SN12C renal, 78.8%; in the test with UO-31 renal it was 76.8%; with TK-10 renal, 92.5%; with ACHN renal, 62.1%. The growth was 69.8% in the test on CAKI-1 renal; 88.5% in the test on A498 renal; 19.1% in the test on CCRF-CEM leukemia; -15.5% (active) in the test on MOLT-4 leukemia; 73.8% in the test on RPMI-8226 leukemia; 61.8% in the test on OVCAR-8 ovarian. Also, the growth in the test with OVCAR-5 ovarian was 93.2%; in the test on OVCAR-4 ovarian, 84.4%; with IGROV1 ovarian, 109%; in the test with OVCAR-3 ovarian it was 80.4%; in the test on HS 578T breast it was 90.8%; in the test with NCI/ADR-RES ovarian, 73.2%.
With `S=c1nc2[nH]c3ccccc3c2n[nH]1`, the growth is 5.51% (active) in the test on SK-MEL-2 melanoma; 66.4% in the test with EKVX NSCLC; 92.2% with SN12C renal; 88.6% with UO-31 renal; 122% in the test on TK-10 renal; 97.2% in the test with ACHN renal. In addition, the growth was 88.9% in the test with CAKI-1 renal; 95.7% with A498 renal; 91.3% with CCRF-CEM leukemia; 104% with MOLT-4 leukemia; 74.2% with RPMI-8226 leukemia; 97.4% with OVCAR-8 ovarian. Also, the growth is 93.6% in the test on OVCAR-5 ovarian; 102% with OVCAR-4 ovarian; 89.3% in the test on SK-OV-3 ovarian; 103% in the test with IGROV1 ovarian; 88.6% with OVCAR-3 ovarian; 80.2% in the test with HS 578T breast. For the same compound, in the test on NCI/ADR-RES ovarian, the growth is 102%.
With `CC(=O)N=c1ccc2nc3c(cc(N)c4ccccc43)oc-2c1`, the growth with SK-MEL-2 melanoma is -42.4% (active); in the test with EKVX NSCLC, 2.37% (active); in the test on SN12C renal it was -72.8% (active); with UO-31 renal, -43.9% (active); in the test on TK-10 renal, 47.6%; in the test on ACHN renal it was 32.5%. The growth is -23.1% (active) with CAKI-1 renal; 80.5% in the test with A498 renal; -11.5% (active) in the test on CCRF-CEM leukemia; -37.2% (active) with MOLT-4 leukemia; -19.9% (active) in the test on RPMI-8226 leukemia; -22.1% (active) in the test with OVCAR-8 ovarian. For the same compound, the growth with OVCAR-5 ovarian was -73.5% (active); in the test with OVCAR-4 ovarian, -89.8% (active); in the test with SK-OV-3 ovarian, 80.1%; with IGROV1 ovarian it was -81.7% (active); in the test with OVCAR-3 ovarian, -82.8% (active); in the test on HS 578T breast, -27.7% (active). For the same compound, in the test with NCI/ADR-RES ovarian, the growth is -6.88% (active).
